“And” between values parts separate entries of the source, which are not always exact repeats. Identical values can stand only once. Results filed as inconclusive are left out. More than one record can exist for a structure, and the calls need not agree. The source made the active and inactive calls. The calls were made as follows, unless noted: active = hit-call score of the fitted dose curve at least 0.9, where 1 is the maximum; inactive = score below 0.9.
Tests used:
[1] = IUF_NPC2c_oligodendrocyte_migration_120hr: Leibniz Research Institute for Environmental Medicine (IUF) 120-hour Neural Progenitor Cell Migration Assay for Oligodendrocyte Migration (NPC2c) (AID 2284297);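 also: O4-positive oligodendrocyte migration distance divided by radial glia migration distance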
In short: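 Primary hNPC spheres migrating on extracellular matrix, exposed five days to a 7-point dilution series with solvent control. Oligodendrocyte migration was scored by high-content imaging of O4 immunostaining and expressed relative to radial glia distance.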

[2] = IUF_NPC2a_radial_glia_migration_120hr: Leibniz Research Institute for Environmental Medicine (IUF) 120-hour Neural Progenitor Cell Migration Assay for Radial Glia Migration (NPC2a) (AID 2284298)
In short: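 In this multiplexed test, fetal hNPC spheres migrate radially on poly-D-lysine/laminin in N2 medium (37C, 5% CO2, pH 7.2-7.6) under continuous compound exposure over five days. Migration is scored at 120 h from automated Hoechst nuclear imaging.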

[3] = IUF_NPC2a_radial_glia_migration_72hr: Leibniz Research Institute for Environmental Medicine (IUF) 72-hour Neural Progenitor Cell Migration Assay for Radial Glia Migration (NPC2a) (AID 2284299)
In short: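 Migration out of plated human neural progenitor spheres is scored at 72 h as the distance in um from the sphere core edge to the edge of the migration area. Values are the mean of four manual measurements per well, normalised to DMSO.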

[4] = IUF_NPC2b_neuronal_migration_120hr: Leibniz Research Institute for Environmental Medicine (IUF) 120-hour Neural Progenitor Cell Migration Assay for Neuron Migration (NPC2b) (AID 2284300)
In short: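 Neurons identified by TUBB3 immunostaining and Hoechst nuclei; migration distance measured automatically on fixed wells at 120 h, normalized to glia migration. Exposure spanned five days of differentiation in N2 medium, seven test concentrations.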

[5] = IUF_NPC3_neuronal_differentiation_120hr: Leibniz Research Institute for Environmental Medicine (IUF) 120-hour Neuronal Differentiation Assay (NPC3) (AID 2284301)
In short: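 Primary human fetal neural progenitor spheres (GW 16-19, 0.3 mm) plated on poly-D-lysine/laminin in N2 medium, exposed from day 0 for 120 h with half-medium refresh at day 3. TUBB3+ cells as percent of Hoechst nuclei in migration area; DMSO baseline.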

[6] = IUF_NPC5_oligodendrocyte_differentiation_120hr: Leibniz Research Institute for Environmental Medicine (IUF) 120-hour Oligodendrocyte Differentiation Assay (NPC5) (AID 2284304; active = hit-call score of the fitted dose curve at least 0.9, where 1 is the maximum;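 also: primary human fetal neural progenitor spheres plated to migrate and differentiate; share of O4-positive cells among Hoechst nuclei found by CNN image analysis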)
In short: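 Human primary NPC neurospheres migrating and differentiating on laminin for 120 h under continuous compound exposure (serial dilution, solvent control). Endpoint: percent O4+ oligodendrocytes among Hoechst nuclei, detected by CNN image analysis, with DMSO as negative control.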

[7] = IUF_NPC4_neurite_area_120hr: Leibniz Research Institute for Environmental Medicine (IUF) 120-hour Neuronal Morphology Assay for Neurite Area (NPC4) (AID 2284305; active = hit-call score of the fitted dose curve at least 0.9, where 1 is the maximum)
In short: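 Human fetal cortex-derived neural progenitor spheres (0.3 mm, GW 16-19) plated on poly-D-lysine/laminin in N2 differentiation medium and exposed from day 0 for 120 h across 7 concentrations plus solvent control. Neurite area is mean pixel area per TUBB3-positive neuron via skeletonization, analysed relative to DMSO.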

[8] = IUF_NPC2-5_cytotoxicity_72hr: Cytotoxicity Assessment at 72 hours in the Leibniz Research Institute for Environmental Medicine (IUF) Neural Progenitor Cell Migration and Differentiation Assay for Cytotoxicity (NPC2-5) (AID 2284306; active = hit-call score of the fitted dose curve at least 0.9, where 1 is the maximum;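 also: LDH release into supernatant measured by resorufin fluorescence marking membrane damage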)
In short: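 Human fetal (GW 16-19) neural progenitor spheres, 0.3 mm, plated on poly-D-lysine/laminin in N2 differentiation medium and exposed from day 0 to 7 concentrations plus solvent control (DMSO ≤0.1%). LDH-dependent resazurin-to-resorufin fluorescence in supernatant at 72 h.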

[9] = IUF_NPC2-5_cell_number_120hr: Cell Number Assessment at 120 hours in the Leibniz Research Institute for Environmental Medicine (IUF) Neural Progenitor Cell Migration and Differentiation Assay (NPC2-5) (AID 2284308);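 also: count of Hoechst-stained nuclei in migration zone around plated human neural progenitor spheres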
In short: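 Cell number is taken as all Hoechst-positive nuclei detected in the area into which cells migrate out of the sphere, scored at 120 h and referenced to DMSO solvent control, which was kept at no more than 0.1%.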

[10] = read-out: Interleukin 2 (IL2), IL2 (gene 3558); assay: BSK_BT_xIL2: BioMAP Diversity Plus: BT Assay for Interleukin 2 (IL2) Biomarker Activity (AID 2284245); details: primary human B cells with PBMC
In short: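 Secreted interleukin-2 from human B cell/PBMC co-cultures, measured 24 h post-dosing by Luminex multiplex immunoassay. Upward-direction curve fitting against DMSO baseline.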

[11] = read-out: Basic fibroblast growth factor (bFGF), FGF2 (gene 2247); assay: BSK_MyoF_bFGF: BioMAP Diversity Plus: MyoF Assay for Basic fibroblast growth factor (bFGF) Biomarker Activity (AID 2284246); details: primary human lung fibroblasts
In short: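 In this multiplexed cell system, lung fibroblasts (human primary) receive test chemical for 24 h before ELISA detection of bFGF; DMSO defines baseline and the analysis direction is positive.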

[12] = read-out: Collagen IV, COL4A1 (gene 1282); assay: BSK_MyoF_CollagenIV: BioMAP Diversity Plus: MyoF Assay for Collagen IV Biomarker Activity (AID 2284247); details: primary human lung fibroblasts
In short: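 Activity is scored as a signal increase over DMSO in an ELISA for Collagen IV, measured on human lung fibroblasts at 24 h after chemical treatment. Cytotoxicity is checked in parallel cultures by sulforhodamine B total-protein staining.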

[13] = read-out: Plasminogen activator inhibitor-1 (PAI1), SERPINE1 (gene 5054); assay: BSK_MyoF_PAI1: BioMAP Diversity Plus: MyoF Assay for Plasminogen activator inhibitor-1 (PAI1) Biomarker Activity (AID 2284256); details: primary human lung fibroblasts
In short: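 Activity reflects increased PAI-1, determined by ELISA and compared with DMSO, in human lung fibroblasts treated for 24 h.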

[14] = read-out: Interleukin-8 (IL8), CXCL8 (gene 3576); assay: BSK_MyoF_IL8: BioMAP Diversity Plus: MyoF Assay for Interleukin-8 (IL8) Biomarker Activity (AID 2284261); details: primary human lung fibroblasts
In short: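 In this multiplexed primary-cell system, fibroblasts from human lung are treated with chemicals, and IL-8 is detected by ELISA at 24 h, with DMSO serving as the negative reference.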

Decorin, DCN (gene 1634) = assay: BSK_MyoF_Decorin: BioMAP Diversity Plus: MyoF Assay for Decorin Biomarker Activity (AID 2284265); details: primary human lung fibroblasts
In short: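 Lung fibroblast cultures, 24 h chemical exposure. Decorin by ELISA, positive fitting direction, DMSO baseline.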

[15] = BSK_MyoF_SRB: Viability Assessment in the BioMAP Diversity Plus: MyoF Assay (AID 2284267); details: primary human lung fibroblasts;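 also: total protein by SRB absorbance in parallel cultures as cytotoxicity measure; cells assessed 24 h after compound addition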
In short: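 Cytotoxicity in primary human lung fibroblasts is gauged by SRB total-protein staining 24 h after dosing, with DMSO as the negative control.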

[16] = read-out: Matrix Metallopeptidase 1 (MMP1), MMP1 (gene 4312); assay: BSK_MyoF_MMP1: BioMAP Diversity Plus: MyoF Assay for Matrix Metallopeptidase 1 (MMP1) Biomarker Activity (AID 2284268); details: primary human lung fibroblasts
In short: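 MMP1 measured by ELISA 24 h after dosing primary human lung fibroblasts; cytotoxicity checked in parallel cultures by sulforhodamine B total-protein staining read at 560 nm.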

[17] = read-out: TIMP metallopeptidase inhibitor 1 (TIMP1), TIMP1 (gene 7076); assay: BSK_MyoF_TIMP1: BioMAP Diversity Plus: MyoF Assay for TIMP metallopeptidase inhibitor 1 (TIMP1) Biomarker Activity (AID 2284269); details: primary human lung fibroblasts
In short: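 TIMP-1 levels were determined by ELISA in human lung fibroblasts treated for 24 h. DMSO served as negative control and baseline for upward curve fitting.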

[18] = VALA_TUBHUV_Agonist_CellCount: Viability Assessment in the VALA Sciences human Umbilical Vein Endothelial Tubule Formation (TUBHUV) Agonism Assay (AID 2284309; active = hit-call score of the fitted dose curve at least 0.9, where 1 is the maximum)
In short: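 HUVEC co-cultured 1:3 with HDF for 3 days in 10 ng/ml VEGF, then compounds added in VEGF medium for a further 3 days (72 h). Nuclear-stain/CD31 imaging cell count. Positive-direction fit versus 0.1% DMSO vehicle.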

[19] = VALA_TUBHUV_Antagonist_CellCount: Viability Assessment in the VALA Sciences human Umbilical Vein Endothelial Tubule Formation (TUBHUV) Antagonism Assay (AID 2284310; active = hit-call score of the fitted dose curve at least 0.9, where 1 is the maximum)
In short: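 HUVEC co-cultured with HDF (1:3) 3 days in 10 ng/ml VEGF, then 3 days with compounds in VEGF medium. Fixed, nuclear stain and CD31 immunofluorescence, imaged; cell counts fitted versus 0.1% DMSO, loss of signal read as lower viability.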

Measured: AC50

CCOP(=O)(NC(C)C)Oc1ccc(SC)c(C)c1 (stereo unspecified)
active: [2] 33.7 µM | [6] 10.2 µM
inactive: [1] | [3] | [4] | [5] | [7] | [8] | [9]

CC(=NC#N)N(C)Cc1ccc(Cl)nc1
inactive: [1] | [2] | [3] | [4] | [5] | [7] | [8] | [9]

CN1COCN(Cc2cnc(Cl)s2)C1=N[N+](=O)[O-]
inactive: [1] | [2] | [3] | [4] | [5] | [6] | [7] | [8] | [9]

CC(C)N(C(=O)SCC(Cl)=C(Cl)Cl)C(C)C
active: [2] 4.18 µM
inactive: [1] | [3] | [4] | [5] | [6] | [8] | [9]

COP(=O)(OC)OC(Br)C(Cl)(Cl)Br (stereo unspecified)
active: [1] 34.9 µM | [2] 35.4 µM | [3] 39 µM | [4] 38100 nM | [5] 40.9 µM | [7] 27 µM | [9] 25.7 µM
inactive: [8]

CON=C(C(=O)OC)c1ccccc1CON=C(C)c1cccc(C(F)(F)F)c1
inactive: [3] | [4] | [8] | [9]
active: [1] 71.2 µM | [2] 11.8 µM | [5] 1.06 µM | [6] 7.95 µM | [7] 0.127 µM

C=C(C)[C@H]1Cc2c(ccc3c2O[C@@H]2COc4cc(OC)c(OC)cc4[C@@H]2C3=O)O1
active: [1] 0.0062 µM | [2] 244 nM and 3.4 nM | [3] 220 nM and 4.24 nM | [4] 9.58 nM | [5] 58 nM and 7.87 nM | [7] 220 nM and 15.5 nM | [9] 0.00141 µM
inactive: [1] | [4] | [8]

S=C1NCCN1
inactive: [1] | [2] | [3] | [4] | [5] | [6] | [7] | [8] | [9]

CSC1=N[C@@](C)(c2ccccc2)C(=O)N1Nc1ccccc1
inactive: [1] | [2] | [3] | [4] | [5] | [7] | [8] | [9]

O=[N+]([O-])c1cc(C(F)(F)F)c(Cl)c([N+](=O)[O-])c1Nc1ncc(C(F)(F)F)cc1Cl
active: [10] 3.34 µM | [11] 3.75 µM | [12] 2.27 µM | [13] 2.2 µM | [14] 20 µM | Decorin, DCN (gene 1634) 5.88 µM | [15] 2.6 µM | [16] 3.25 µM | [17] 3.9 µM | [1] 0.736 µM | [2] 0.832 µM | [3] 0.73 µM | [4] 796 nM | [5] 0.601 µM | [6] 1.3 µM | [7] 1.13 µM | [8] 3.71 µM | [9] 1.1 µM
inactive: [18] | [19]

CCOP(=S)(OCC)Oc1cc(C)nc(C(C)C)n1
inactive: [1] | [2] | [3] | [4] | [5] | [6] | [7] | [8] | [9]

CCOP(=S)(OCC)OC(Cl)C(Cl)(Cl)Cl (stereo unspecified)
inactive: [1] | [3] | [4] | [5] | [6] | [7] | [8] | [9]
active: [2] 22.8 µM

— PubChem BioAssay (EPA / NIEHS)
